In all, about 360,000 compounds went through this assay and about 10,000 (2.8%) were called active. About 4% were inconclusive and are not listed. The sample as a whole holds a higher share of actives than the screen did. A number with no mark means an inactive call. Calls follow the shape of the dose curve; as a rule, active = well fitted inhibition curve with a large enough effect; inconclusive = small, poorly fitted or top-dose-only effect; inactive = flat fitted curve, though single readings scatter.
% is scaled to controls: 0 for no effect and ±100 for the full control effect; potency is read from the fitted curve at half-maximal effect.

Serine/threonine-protein kinase PLK1 (Homo sapiens), sequence (P53350 whole entry, looked up, the tested form may be a part): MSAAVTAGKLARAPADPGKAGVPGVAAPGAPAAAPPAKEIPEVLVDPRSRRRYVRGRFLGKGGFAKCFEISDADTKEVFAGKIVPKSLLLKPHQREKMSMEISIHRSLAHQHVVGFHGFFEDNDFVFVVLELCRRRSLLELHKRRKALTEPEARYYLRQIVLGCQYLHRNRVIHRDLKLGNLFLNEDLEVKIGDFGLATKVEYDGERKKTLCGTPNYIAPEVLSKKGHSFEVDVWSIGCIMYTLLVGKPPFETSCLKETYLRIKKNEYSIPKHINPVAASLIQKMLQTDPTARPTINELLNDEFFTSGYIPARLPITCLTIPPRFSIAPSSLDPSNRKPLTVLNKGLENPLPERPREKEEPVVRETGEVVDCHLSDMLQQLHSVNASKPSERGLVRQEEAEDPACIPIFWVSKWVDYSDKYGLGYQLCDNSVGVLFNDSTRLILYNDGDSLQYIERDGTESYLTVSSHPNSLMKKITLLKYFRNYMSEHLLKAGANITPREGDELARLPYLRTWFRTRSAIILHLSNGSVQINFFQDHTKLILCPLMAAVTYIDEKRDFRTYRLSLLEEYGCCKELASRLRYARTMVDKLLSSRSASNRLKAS

The test has as its target Serine/threonine-protein kinase PLK1 (Homo sapiens) (UniProt P53350). Kind of test: qHTS for Inhibitors of PLK1-PDB (polo-like kinase 1 - polo-box domain): Primary Screen. Also: nearly all actives have a fitted effect of over 65% in size. As to max response, negative = inhibition: series mostly up to about 57 µM. As to conditions: Plk1 PBD binding of FITC phosphopeptide, fluorescence polarization. An excerpt: The polo-like kinase 1 (Plk1) is a member of a conserved subfamily of serine / threonine protein kinases that plays a pivotal roles in cell proliferation. It has a C-terminal non-catalytic region called the polo-box domain (PBD) that plays a crucial role in the subcellular localization of the Plk1. […] Furthermore, depletion of the overexpressed Plk1 by RNAi efficiently induces apoptotic cell death in cancer and reduces tumor growth in mouse xenograft models. Thus, targeting Plk1 is an appealing strategy for anti-cancer therapy. Therefore, this project aimed to screen the Molecular Libraries Small Molecule Repository (MLSMR) using a novel approach to find inhibitors that target the Plk1 PBD instead of the conventional N-terminal catalytic domain. This project employed a fluorescence polarization (FP) assay using a FITC-conjugated phospho-9-mer (p-9-mer) peptide and purified human Plk1 PBD protein. The identified small molecule inhibitors of Plk1 PBD can then further be developed into useful tools for biomedical and clinical research that complements or replaces current relevant disease therapy. NIH Chemical Genomics Center [NCGC] NIH Molecular Libraries Probe Centers Network [MLPCN] MLPCN Grant: MH100728 Assay Submitter (PI): Kyung Lee, NCI
Four microliter of 25 nM FITC-p-9-mer + 60 nM Plk1 PBD in buffer solution (final concentrations 25 nM and 60 nM respectively) or 4 uL of 25 nM FITC-p-9-mer (final concentration 25 nM) in buffer will be dispensed into a 1,536 Greiner medium-binding black solid plate. Small molecules at final concentrations of 18 nM to 57 uM and positive control phospho-9-mer (sequence: Ac-PPLHSpTAI-NH2) at final concentrations 26 nM to 57 uM and phospho-13-mer (sequence: Ac-[…]pTAI-NH2) at final concentrations of 1 nM to 2.3 uM will be pin-transferred (23 nL) to the plate via a Kalypsys pin-tool robotics equipped with a 1,536-pin array. The reaction plate will be centrifuged for 1 min at 1000 rpm and incubated at room temperature for 10 min. The FITC fluorescence signals will be read using the PerkinElmer ViewLux plate reader at 480 / 20 nm excitation and 540 / 20 nm S and P polarization emission wavelengths. Reagent bottles will be kept submerged into 4 °C recirculating chiller bath and all liquid lines will be covered with aluminum foil to minimize degradation. Library plates will be screened starting from the lowest to the highest concentrations to minimize compound carryover. Vehicle only plates, with DMSO being pin-transferred instead of compound solutions, will be included regularly throughout the screen to record any systematic shifts in assay signal.
Regarding `O=C(Nc1ccccc1)C1CCN(C(=O)c2ccc(Br)cc2)CC1`, the max response, negative = inhibition is 1.93%.

As to `CCn1cc(/C=C(\NC(=O)c2ccc(C)cc2)C(=O)NCCN2CCOCC2)c2ccccc21`, the Potency is 26.7 µM (active). Consider `COc1ccc(CC(=O)NCc2nnc(SCC(=O)Nc3ncc(C)s3)n2C)cc1`, for which the Potency is 13.4 µM (active). For `CCC(C)CN1C(=O)CN(S(C)(=O)=O)CC1(C)C(=O)Nc1ccc2c(c1)OCCO2` (stereo not given), the max response, negative = inhibition is -14.3%. Still for that read-out and setting: then `O=C(NNC(=S)Nc1ccccc1)c1cccc(S(=O)(=O)N2CCOCC2)c1`, with 2.12%; and `CN(Cc1c(F)cccc1Cl)C(=O)COC(=O)Cn1cnc2ccccc2c1=O`, with -0.103%. The same measure, in the same setting: then `CC1(C(=O)O)CCCN(C(=O)/C=C/c2ccccc2)C1` (stereo not given), with -5.95%; and `Cn1c(CNC(=O)c2ccco2)nnc1SCC(=O)N1CCN(c2ccccc2)CC1`, with -4.04%. Consider `O=C(CCCN1C(=O)C(c2ccccc2)Oc2cccnc21)Nc1ccccc1Br` (stereo not given), for which the max response, negative = inhibition was 3.26%. `CC(=O)Nc1ccc(S(=O)(=O)Nc2nccc(/C=C/c3ccccc3F)n2)cc1`: the max response, negative = inhibition is -13.8%. On the same count and under the same terms, with `CCn1c(COc2ccc(OC)cc2)nnc1SCC(=O)Nc1cc(OC)ccc1OC` the figure was -3.02%; with `NC(Cc1ccccc1)c1csc(Nc2cc(Oc3ccccc3)ncn2)n1` (stereo not given), -8.4%. On to `COC(=O)[C@]12CCCCC=C1N(Cc1ccc3c(c1)OCO3)C(=O)[C@H](CC(=O)NCc1cccs1)C2`, for which the max response, negative = inhibition was -8.01%. On the same count and under the same terms, then `CCOc1ccc(C2C(C#N)=C(N)N(N(C)C)C3=C2C(=O)CCC3)cc1` (stereo not given), with -4.98%.

In the case of `N#Cc1ccc(/C=C2\CCn3c2nc2cc(C(=O)O)ccc2c3=O)cc1`, the max response, negative = inhibition was -8.35%. With `O=C(Oc1ccc([N+](=O)[O-])cc1)c1ccc2ccccc2n1`, the max response, negative = inhibition was -21.6%. Same read-out and setting: with `CCCCCNC(=O)C1C(=O)Nc2ccccc2C(=O)N1C(C)(C)C` (stereo not given) the figure was -13.8%; with `CCCOc1ccc(F)cc1-c1cc(C(=O)Nc2ccc(F)c(Cl)c2)[nH]n1`, 0.655%. Turning to `COCCOC(=O)c1sc(=S)n(CCOC)c1N`, the Potency is 23.8 µM (active).

Turning to `CCOC(=O)c1c(NC(=O)C2(C)Cc3ccccc3C(=O)O2)sc2c1CCCC2` (stereo not given), the Potency was 23.8 µM (active). `COc1cc(NC(=O)C2=C(C)OCCS2)c(Cl)cc1C(=O)NCCCN1CCCC(C)C1` (stereo not given): the max response, negative = inhibition is -4.33%. On the same count and under the same terms, with `C=CCNC(=O)CCCC(=O)NCC=C` the figure was 2.64%; with `CCOc1ccc(N(CC)S(=O)(=O)c2cccc3nsnc23)cc1`, -8.88%; with `CCOC(=O)c1ccccc1CN1C(=O)c2ccccc2S1(=O)=O`, -6.41%. As for `Cc1nn(C(C)C(=O)NCCC2=CCCCC2)c(=O)c2nn(-c3ccccc3)c(C)c12` (stereo not given), the max response, negative = inhibition was -7.54%. With `COc1cccc(-c2nc(CS(=O)(=O)CC(=O)NCCc3ccc(OC)c(OC)c3)c(C)o2)c1`, the Potency was 18.9 µM (active). In the case of `NC(=O)C1(N2CCCCC2)CCN(C(=S)Nc2ccc(Cl)cc2)CC1`, the max response, negative = inhibition was 1.24%. Regarding `COC(=O)[C@@]1(Cc2ccc(F)cc2)[C@H]2c3cc(C(=O)N(C)C)n(CCc4c[nH]c5ccc(OC)cc45)c3C[C@H]2CN1C(=O)c1ccccc1`, the max response, negative = inhibition was -0.876%. Regarding `CC(OC(=O)c1cccnc1Cl)C(=O)NC1CCCCC1` (stereo not given), the max response, negative = inhibition was 1.67%. With `O=C(NCc1ccccc1)c1ccc(S(=O)(=O)Nc2cccc(C(F)(F)F)c2)cc1`, the max response, negative = inhibition is -14.9%.

For `O=C(C1Cc2ccccc2CN1C(=O)c1ccco1)N1CCN(c2ccccc2)CC1` (stereo not given), the max response, negative = inhibition is -14.9%. On to `Cc1ccc(S(=O)(=O)N2C[C@@H](C)[C@]3(C2)[C@H](O)[C@H](OC(=O)NCc2ccccc2)C[C@H]2C(=O)N(c4ccccc4)C(=O)[C@H]23)cc1`, for which the max response, negative = inhibition was -4.82%. Same read-out and setting: with `Cc1nccn1-c1ccc(NC(=O)[C@H]2O[C@@H](n3ccc(=O)[nH]c3=O)[C@H](O)[C@@H]2O)cc1` the figure was 0.546%. Consider `CCOc1cc(/C=N/NC(=O)c2c(C)nc3ccc(Cl)cn23)ccc1O`, for which the max response, negative = inhibition is -0.787%. On the same count and under the same terms, with `Cc1cnc(C(=O)N2CCCC(C(=O)c3ccc(C(F)(F)F)cc3)C2)cn1` (stereo not given) the figure was 6.24%; with `COc1ccc(C(=O)NCC(=O)N/N=C/c2cccnc2)cc1`, -5.97%. `O=C(Nc1cccc2cccnc12)c1ccc2sc([C@H]3C[C@H](O)[C@@H](CO)O3)nc2c1`: the max response, negative = inhibition was 3.77%. Still for that read-out and setting: with `Cc1cc(NC(=O)CCC(=O)N(CC(=O)NCC2CCCO2)c2ccccc2C)no1` (stereo not given) the figure was -1.5%; with `Cc1ccc(C)c(S(=O)(=O)N2CCN(C(=O)Nc3ccccc3)CC2)c1`, -2.91%.

On to `O=C1Oc2ccccc2C(=O)/C1=C/c1ccccc1O`, for which the Potency was 2.67 µM (active). For the molecule `O=C(C[n+]1ccccc1)N/N=C/c1ccc(O)cc1`, the Potency was 26.7 µM (active). With `CC(=O)N1CC[n+]2c(-c3ccc([N+](=O)[O-])cc3)csc21`, the Potency was 9.47 µM (active). With `CCNC(=O)C1CCCN(C(=O)c2cc(F)ccc2C)CC1` (stereo not given), the max response, negative = inhibition is -1.52%.

In the case of `CCOC(=O)C1CCN(C(=O)c2ccc3c(=O)n4nc(Nc5ccccc5CC)sc4nc3c2)CC1`, the max response, negative = inhibition was -1.87%.

Take `CCCCCn1c(SCCC(C)C)nc2c1c(=O)[nH]c(=O)n2C`: the Potency was 23.8 µM (active).
